# Laboratory results from PubChem BioAssay (Tox21).
# Values without a mark were called inactive. Records with an inconclusive call do not appear. Entries that show only a call come without a potency. Activity calls are given as the source filed them. Unless noted, the call rests on the fitted dose curve.
# Assays:
# [1] = Nuclear factor erythroid 2-related factor 2/antioxidant responsive element (Nrf2/ARE) small molecule agonists: qHTS cell viability counter screen in human keratinocytes (AID 1919968; active means well fitted curve in the direction sought with a large enough effect in the repeat runs; an effect the other way counts as inactive or inconclusive; further: nearly all actives have a fitted effect of over 55% in size; further: potency means the concentration at half of the fitted maximal effect)
# Method in brief: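 KeratinoSens HaCaT cells, 1,500/well, preincubated 5 h, then exposed to compounds in DMSO for 23 h at 37 C/5% CO2. Viability read as CellTiter-Fluor fluorescence after 1 h, in the same wells as the ARE-luciferase read.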
# [2] = Nuclear factor erythroid 2-related factor 2/antioxidant responsive element (Nrf2/ARE) small molecule agonists: luciferase reporter gene qHTS assay in human keratinocytes (AID 1919969); further: nearly all actives have a fitted effect of over 35% in size; further: potency means the concentration at half of the fitted maximal effect
# [3] = molecular target: Gonadotropin-releasing hormone receptor (Homo sapiens) (UniProt P30968); test: Human gonadotropin-releasing hormone receptor (GnRHR) small molecule agonists, calcium flux assay in GnRHR-HEK293 cells (AID 1920063); further: nearly all actives have a fitted effect of over 35% in size
# Method in brief: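 HEK293 cells stably expressing human GnRHR were dye-loaded for 1 h at 37 C. Compound was added in agonist mode and fluorescence (Ex/Em 480/540) recorded kinetically for 3 min. Fifteen concentrations, triplicates.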
# [4] = molecular target: KiSS-1 receptor (Homo sapiens) (UniProt Q969F8); test: Human kisspeptin (KISS1R) small molecule agonists, calcium flux assay in KISS1R-HEK293 cells (AID 1920064; active means well fitted curve in the direction sought with a large enough effect in the repeat runs; an effect the other way counts as inactive or inconclusive)
# Method in brief: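 HEK293 cells stably expressing human KISS1R were loaded with calcium dye for 1 h at 37 C, then given compound; fluorescence (Ex/Em 480/540) was read kinetically for 3 min. Fifteen concentrations, triplicate.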
# [5] = p53 small molecule agonists, cell-based qHTS assay with human liver microsomes: qHTS cell viability counter screen (AID 1963579); further: nearly all actives have a fitted effect of over 45% in size
# Method in brief: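 After the 460/530 nm beta-lactamase read, CellTiter-Glo was added to the same wells and luminescence measured after 30 min at room temperature, giving viability of p53RE-bla cells treated 16 h with compounds plus microsomes and NADPH.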
# [6] = p53 small molecule agonists, cell-based qHTS assay with rat liver microsomes: qHTS cell viability counter screen (AID 1963580); further: nearly all actives have a fitted effect of over 45% in size; further: potency means the concentration at half of the fitted maximal effect
# Method in brief: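 p53RE-bla HCT-116 cells were exposed 16 h at 37 C to compounds with rat liver microsomes (0.5 mg/mL) and NADPH (0.5 mg/mL). Viability was measured in the same wells as ATP content by CellTiter-Glo luminescence.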
# [7] = p53 small molecule agonists, cell-based qHTS assay: qHTS cell viability counter screen (AID 1963581); further: nearly all actives have a fitted effect of over 45% in size; further: potency means the concentration at half of the fitted maximal effect
# Method in brief: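 p53RE-bla HCT-116 cells, compounds added 5 h after plating and incubated 16 h at 37 C. Cytotoxicity measured in the same wells as intracellular ATP by CellTiter-Glo luminescence after 30 min at room temperature.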
# [8] = molecular target: 5-hydroxytryptamine receptor 2A (Homo sapiens) (UniProt P28223); test: 5-hydroxytryptamine receptor 2A (HTR2A) small molecule antagonists, cell-based qHTS assay (AID 1963586); further: nearly all actives have a fitted effect of over 45% in size; further: potency means the concentration at half of the fitted maximal effect
# Method in brief: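 Antagonist-mode intracellular calcium assay: DOI (4 nM) added after 5 min compound pre-incubation at room temperature to dye-loaded HTR2A-CHO cells. Fluorescence followed for 3 min, sampled every second.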
# [9] = molecular target: 5-hydroxytryptamine receptor 2A (Homo sapiens) (UniProt P28223); test: 5-hydroxytryptamine receptor 2A (HTR2A) small molecule agonists, cell-based qHTS assay (AID 1963587); further: nearly all actives have a fitted effect of over 30% in size
# Method in brief: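 CHO cells stably expressing human HTR2A, plated 18 h, loaded with calcium dye 1 h at 37 C. Agonist mode: compounds added and intracellular calcium fluorescence recorded kinetically for 2 min at 1 sec intervals.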
# [10] = molecular target: Muscarinic acetylcholine receptor M1 (Homo sapiens) (UniProt P11229); test: Cholinergic receptor muscarinic 1 (CHRM1) small molecule antagonists, cell-based qHTS assay (AID 1963588); further: nearly all actives have a fitted effect of over 40% in size; further: potency means the concentration at half of the fitted maximal effect
# Method in brief: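 CHRM1-CHO calcium-flux assay, antagonist mode. Cells were seeded 18 h, dye-loaded 1 h at 37 C and given compound for 5 min at RT, then acetylcholine was added at 50nM. FDSS fluorescence was read 3 min; 15 concentrations, three runs.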
# [11] = molecular target: Muscarinic acetylcholine receptor M1 (Homo sapiens) (UniProt P11229); test: Cholinergic receptor muscarinic 1 (CHRM1) small molecule agonists, cell-based qHTS assay (AID 1963589); further: nearly all actives have a fitted effect of over 35% in size
# Method in brief: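 CHO cells stably expressing human CHRM1 were loaded with calcium dye for 1 h at 37 C, then compound was added in agonist mode. Intracellular calcium fluorescence was followed kinetically at 1 s intervals. Fifteen concentrations were tested in three independent runs.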
# [12] = cAMP Responsive Elements (CRE) small molecule agonists, cell-based qHTS assay (AID 1963590)
# Method in brief: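 CRE-bla HEK 293T cells, 2,000/well in DMEM with 10% dialyzed FBS and 25 mM HEPES, pre-incubated 18 h at 37 C, then exposed to compound 3 h at 37 C. Beta-lactamase reporter read with LiveBLAzer B/G FRET substrate after 2 h at room temperature.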
# [13] = cAMP Responsive Elements (CRE) small molecule antagonists, cell-based qHTS assay (AID 1963591; active means well fitted inhibition curve with a large enough effect in the signal ratio in the repeat runs, not every such curve was filed as active; the % refers to the signal ratio)
# Method in brief: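 CRE-bla HEK293T cells plated 18 h, then given compound plus NKH477 at 0.25 uM final for 3 h at 37C. Beta-lactamase reporter read with LiveBLAzer B/G FRET substrate after 2 h at room temperature.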
# [14] = molecular target: Beta-2 adrenergic receptor (Homo sapiens) (UniProt P07550); test: Adrenergic beta2 receptor (ADRB2) small molecule antagonists, cell-based qHTS assay (AID 1963592); further: nearly all actives have a fitted effect of over 50% in size; further: potency means the concentration at half of the fitted maximal effect
# Method in brief: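 Cells (CHO, stable ADRB2 overexpression) incubated 18-20hr at 37C; compounds added from DMSO; agonist mix (1nM isoproterenol, 100uM IBMX, 25uM Ro-20-1724) added; 0.5hr RT; d2-cAMP and anti-cAMP-cryptate added; 1hr RT; 665/615 nm read.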
# [15] = molecular target: D(2) dopamine receptor (Homo sapiens) (UniProt P14416); test: Dopamine D2 receptor (DRD2) small molecule agonists, cell-based qHTS assay (AID 1963594); further: nearly all actives have a fitted effect of over 35% in size
# Method in brief: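 HEK293 cells stably expressing human DRD2, pre-treated with PDE inhibitor Ro20-1724 (0.1 mM final) and compound 10 min at room temperature, then stimulated with NKH477 (200nM […]) for 30 min. cAMP read by HTRF (665/620 nm).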
# [16] = molecular target: D(2) dopamine receptor (Homo sapiens) (UniProt P14416); test: Dopamine D2 receptor (DRD2) small molecule antagonists, cell-based qHTS assay (AID 1963595; active means well fitted inhibition curve with a large enough effect in the signal ratio in the repeat runs, with a control signal flat; the % refers to the signal ratio)
# Method in brief: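 Cells were plated and grown for 24 h at 37 °C. Ro20-1724 (0.1 mM final) went in first, then compound for 10 min. NKH477 (200 nM) with quinpirole (12 nM) followed for 30 min at RT, then HTRF detection reagents for 1 h.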
# [17] = p53 small molecule agonists, cell-based qHTS assay (AID 1963582; active means well fitted activation curve with a large enough effect in the signal ratio in the repeat runs, not every such curve was filed as active; the % refers to the signal ratio)
# Method in brief: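 p53RE-bla reporter cells, compounds added in DMSO after 5 h plating, incubated 16 h at 37 C. Beta-lactamase read via 2 h room-temperature LiveBLAzer B/G FRET substrate, fluorescence intensity.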
# [18] = G protein-coupled receptor (GPCR) small molecule agonists, calcium flux assay: HEK293 wild type cell line counter screen (AID 1920065)
# Method in brief: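 Wild-type HEK293 cells plated 18 h, loaded with calcium dye 1 h at 37 C, then compounds added in agonist mode (ATP as positive control). Kinetic fluorescence Ex/Em 480/540 recorded 3 min at 1 sec intervals; 15 concentrations, triplicate.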
# [19] = molecular target: Beta-2 adrenergic receptor (Homo sapiens) (UniProt P07550); test: Adrenergic beta2 receptor (ADRB2) small molecule agonists, cell-based qHTS assay (AID 1963593);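 further: CHO cells stably overexpressing human ADRB2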
# Method in brief: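 CHO cells stably over-expressing ADRB2 were plated overnight at 37C, then dosed with compounds plus a stimulation mix containing 100uM IBMX and 25uM Ro-20-1724 for 0.5hr at room temperature. cAMP was measured by HTRF competition, 1hr.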
# [20] = p53 small molecule agonists, cell-based qHTS assay with rat liver microsomes (AID 1963578)
# Method in brief: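 Metabolic activation is supplied by rat liver microsomes with NADPH (each 0.5 mg/mL final). p53RE-bla cells incubate with compound 16 h at 37 C; reporter activity is measured by LiveBLAzer fluorescence.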
# Chain of KiSS-1 receptor (Homo sapiens) (Q969F8 whole entry, looked up): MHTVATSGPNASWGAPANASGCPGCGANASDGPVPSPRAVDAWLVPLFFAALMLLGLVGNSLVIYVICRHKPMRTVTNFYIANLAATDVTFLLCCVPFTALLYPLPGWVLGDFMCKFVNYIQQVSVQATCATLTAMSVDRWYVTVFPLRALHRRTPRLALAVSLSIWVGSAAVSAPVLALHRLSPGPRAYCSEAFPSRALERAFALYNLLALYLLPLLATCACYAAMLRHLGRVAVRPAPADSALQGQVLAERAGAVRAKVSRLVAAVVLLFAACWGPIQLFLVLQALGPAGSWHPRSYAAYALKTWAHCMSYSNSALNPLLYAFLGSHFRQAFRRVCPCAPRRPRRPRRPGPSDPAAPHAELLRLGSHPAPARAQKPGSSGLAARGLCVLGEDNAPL
# Chain of D(2) dopamine receptor (Homo sapiens) (P14416 whole entry, looked up): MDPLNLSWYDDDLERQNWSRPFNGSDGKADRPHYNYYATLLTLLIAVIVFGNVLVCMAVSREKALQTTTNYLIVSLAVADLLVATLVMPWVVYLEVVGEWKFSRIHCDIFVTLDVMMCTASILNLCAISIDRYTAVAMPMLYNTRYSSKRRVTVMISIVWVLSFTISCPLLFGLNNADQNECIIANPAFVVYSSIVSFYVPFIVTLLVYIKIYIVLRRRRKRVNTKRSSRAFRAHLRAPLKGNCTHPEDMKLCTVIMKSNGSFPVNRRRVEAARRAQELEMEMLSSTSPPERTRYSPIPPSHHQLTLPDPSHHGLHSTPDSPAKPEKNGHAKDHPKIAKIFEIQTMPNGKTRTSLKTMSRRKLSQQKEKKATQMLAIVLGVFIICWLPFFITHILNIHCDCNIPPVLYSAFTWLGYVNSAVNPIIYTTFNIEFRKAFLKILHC
# Chain of Muscarinic acetylcholine receptor M1 (Homo sapiens) (P11229 whole entry, looked up): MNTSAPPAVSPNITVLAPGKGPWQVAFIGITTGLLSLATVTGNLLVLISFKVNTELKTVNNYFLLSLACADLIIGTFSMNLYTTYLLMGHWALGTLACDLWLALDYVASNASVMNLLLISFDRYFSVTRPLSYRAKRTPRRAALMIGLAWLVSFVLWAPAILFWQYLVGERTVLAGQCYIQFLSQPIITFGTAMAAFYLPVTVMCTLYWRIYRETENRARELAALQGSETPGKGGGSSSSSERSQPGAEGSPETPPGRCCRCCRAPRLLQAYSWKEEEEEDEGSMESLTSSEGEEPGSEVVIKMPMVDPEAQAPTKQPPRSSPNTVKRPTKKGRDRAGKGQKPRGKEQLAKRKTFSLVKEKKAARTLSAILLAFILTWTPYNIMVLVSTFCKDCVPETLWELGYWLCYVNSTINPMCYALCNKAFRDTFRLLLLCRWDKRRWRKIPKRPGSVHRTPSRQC
# Chain of 5-hydroxytryptamine receptor 2A (Homo sapiens) (P28223 whole entry, looked up): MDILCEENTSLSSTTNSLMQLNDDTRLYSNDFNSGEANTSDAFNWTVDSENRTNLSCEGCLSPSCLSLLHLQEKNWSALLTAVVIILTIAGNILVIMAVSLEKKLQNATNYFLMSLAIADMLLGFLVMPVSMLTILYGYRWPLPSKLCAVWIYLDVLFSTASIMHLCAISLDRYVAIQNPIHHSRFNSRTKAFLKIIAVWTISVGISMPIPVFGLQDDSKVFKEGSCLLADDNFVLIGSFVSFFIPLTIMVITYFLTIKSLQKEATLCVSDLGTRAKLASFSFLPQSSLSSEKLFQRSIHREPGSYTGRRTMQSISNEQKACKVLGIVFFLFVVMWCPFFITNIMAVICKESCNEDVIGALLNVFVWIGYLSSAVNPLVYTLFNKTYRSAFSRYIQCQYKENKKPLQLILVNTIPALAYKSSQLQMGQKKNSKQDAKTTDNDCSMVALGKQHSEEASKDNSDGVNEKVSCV
# Chain of Beta-2 adrenergic receptor (Homo sapiens) (P07550 whole entry, looked up): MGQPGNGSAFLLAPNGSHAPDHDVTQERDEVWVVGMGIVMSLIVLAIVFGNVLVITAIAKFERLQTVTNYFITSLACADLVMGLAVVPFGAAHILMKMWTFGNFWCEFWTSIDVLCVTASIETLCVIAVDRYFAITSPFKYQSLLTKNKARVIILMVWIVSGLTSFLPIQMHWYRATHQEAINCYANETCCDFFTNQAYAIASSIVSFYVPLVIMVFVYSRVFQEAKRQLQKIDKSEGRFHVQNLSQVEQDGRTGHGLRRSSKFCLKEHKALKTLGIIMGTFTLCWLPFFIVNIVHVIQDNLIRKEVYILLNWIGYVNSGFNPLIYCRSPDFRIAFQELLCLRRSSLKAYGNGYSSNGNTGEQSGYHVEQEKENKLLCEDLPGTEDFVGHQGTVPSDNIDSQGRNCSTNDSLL
# Chain of Gonadotropin-releasing hormone receptor (Homo sapiens) (P30968 whole entry, looked up): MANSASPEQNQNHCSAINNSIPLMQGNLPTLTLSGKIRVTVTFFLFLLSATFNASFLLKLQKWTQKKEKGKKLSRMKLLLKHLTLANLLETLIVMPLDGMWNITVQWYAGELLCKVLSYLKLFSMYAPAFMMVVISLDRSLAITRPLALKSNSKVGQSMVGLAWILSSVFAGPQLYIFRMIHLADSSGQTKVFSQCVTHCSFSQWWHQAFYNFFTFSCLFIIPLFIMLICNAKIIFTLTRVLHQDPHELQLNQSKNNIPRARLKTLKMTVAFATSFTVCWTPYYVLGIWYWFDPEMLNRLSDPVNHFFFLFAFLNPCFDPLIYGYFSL
Structure (SMILES),Potency [1],Potency [2],Potency [3],Potency [4],Potency [5],Potency [6],Potency [7],Potency [8],Potency [9],Potency [10],Potency [11],Potency [12],Potency [13],Potency [14],Potency [15],Potency [16],Potency [17],Potency [18],Potency [19],Potency [20]
Cc1nc2ccccc2c(=O)o1,inactive,inactive,inactive,inactive,inactive,inactive,inactive,inactive,inactive,inactive,inactive,inactive,inactive,inactive,inactive,inactive,,,,
CC(=O)c1ccc2c(c1)[C@H](NC(=O)c1ccc(F)cc1)[C@@H](O)C(C)(C)O2,inactive,inactive,inactive,inactive,inactive,inactive,inactive,inactive,inactive,inactive,inactive,inactive,inactive,inactive,inactive,inactive,inactive,,,
CCCCCCC(=O)c1ccccc1,inactive,inactive,inactive,inactive,,,inactive,inactive,,inactive,inactive,inactive,inactive,,inactive,inactive,,inactive,inactive,
O=C(Nc1ccc(Cl)c(Cl)c1)c1cc(Cl)cc(Cl)c1O,3.44 µM (active),27.3 µM (active),inactive,inactive,,40.8 µM (active),4.08 µM (active),,,,,,,24.3 µM (active),inactive,inactive,,,,inactive
CC(C)Cn1cnc2c1c(=O)n(C)c(=O)n2C,inactive,inactive,inactive,inactive,inactive,inactive,inactive,inactive,inactive,inactive,inactive,inactive,inactive,inactive,,inactive,,,inactive,
CCOC(=O)c1ccc(C#Cc2ccc3c(c2)C(C)(C)CCS3)nc1,inactive,inactive,inactive,inactive,inactive,inactive,inactive,inactive,inactive,inactive,inactive,,,inactive,inactive,inactive,,,inactive,
CCOC(=O)OCC,inactive,inactive,inactive,inactive,inactive,inactive,inactive,inactive,inactive,inactive,inactive,inactive,inactive,,inactive,inactive,,,,
COCCOc1cc2cc(C(=O)NC3CCN(C(C)C)CC3)n(CC(=O)Nc3ccc(Cl)cn3)c2cn1,inactive,inactive,inactive,inactive,inactive,inactive,inactive,inactive,inactive,inactive,inactive,inactive,,inactive,,inactive,inactive,,inactive,inactive
CCCCN(CCN(CCCC)C(=O)N1CCOCC1)C(=O)N1CCOCC1,29.8 µM (active),21.1 µM (active),inactive,inactive,,,inactive,,inactive,inactive,inactive,,,inactive,inactive,inactive,,,inactive,inactive
COc1cc(C(C)(C)C)c(O)c(C(C)(C)C)c1,inactive,48.6 µM (active),inactive,inactive,,,inactive,inactive,inactive,,inactive,,,inactive,inactive,inactive,,inactive,inactive,
N[C@@H](CS)C(=O)O,inactive,inactive,inactive,inactive,inactive,,inactive,inactive,inactive,inactive,inactive,inactive,inactive,inactive,inactive,inactive,inactive,,,inactive
CC(C)NC[C@@H](O)COc1ccc(CC(N)=O)cc1,inactive,inactive,inactive,inactive,,,,,,,,inactive,inactive,,inactive,inactive,inactive,inactive,,
Nc1c(I)cc(I)c(C(=O)N(CCC(=O)O)c2ccccc2)c1I,inactive,inactive,inactive,inactive,inactive,inactive,inactive,inactive,inactive,inactive,inactive,,inactive,inactive,inactive,inactive,inactive,,inactive,inactive
CCCCCCCOC(=O)CCC,inactive,inactive,inactive,inactive,inactive,inactive,inactive,inactive,inactive,inactive,,inactive,,inactive,inactive,inactive,,,inactive,
Cc1ccc(C=O)cc1C,inactive,inactive,inactive,inactive,inactive,inactive,inactive,inactive,inactive,inactive,inactive,inactive,inactive,inactive,,inactive,inactive,,,
Clc1ccc(Nc2nnc(Cc3ccncc3)c3ccccc23)cc1,inactive,inactive,inactive,inactive,inactive,inactive,inactive,18.3 µM (active),,18.3 µM (active),inactive,inactive,inactive,inactive,inactive,inactive,inactive,,,inactive
